Measurements as given in PMC5540273 (PLoS ONE, 2017).

Tested on: PRKD3
Settings: concentration: 1 μM, replicates: in singlicate; n = 1
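Also: KINOMEscan kinase panel screen.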

Row | SMILES | %Inh
1 | COC(=O)Nc1nc2cc(Oc3ccc(NC(=O)Nc4cc(C(F)(F)F)ccc4F)cn3)ccc2[nH]1.Cl.Cl [GW681170] | 13%
2 | Fc1ccc(-c2ncn(C3CCNCC3)c2-c2ccnc(Oc3ccc(-c4ccccc4)cc3)n2)cc1 [SB-245391] | 0%
3 | Cc1ccc(C)c(NC(=O)NC2CCN(c3ccnc(Nc4ccc(F)cc4)n3)C2)c1 (centres unmarked) [GSK1379720] | 0%
4 | CSc1cccc2c(-c3ccncn3)c(-c3ccc(F)cc3)nn12 [GW514786] | 100%
5 | Oc1cc(Nc2ccnc3cc(I)ccc23)ccc1F [GW552771] | 40%
6 | Cc1ccc(S(=O)(=O)Nc2ccc(Nc3nccc(Nc4cccc5[nH]ncc45)n3)cc2)cc1 [GSK581271] | 0%
7 | COc1cccc(-c2ccc3c(NC(=O)C4CC4)n[nH]c3n2)c1 [SB-710903] | 0%
8 | O=C(Nc1cccc(-c2nn3ccccc3c2-c2ccnc(Nc3cccc(C(F)(F)F)c3)n2)c1)c1c(F)cccc1F [GSK292658] | 29%
9 | Cl.Cl.NCC(NCc1ccc(-c2ccnc3[nH]ccc23)s1)c1ccccc1 (centres unmarked) [GSK1321565] | 56%
10 | CCn1c(-c2nonc2N)nc2c(C#CC(C)(C)O)nc(OC[C@H](N)c3ccccc3)cc21 [GSK943949] | 22%
11 | COCCOCCOc1cc2ncc3c4ccc(C#N)cc4[nH]c3c2cc1OC | 0%
12 | Clc1ccc(-c2nn3ncccc3c2-c2ccnc(Nc3ccc4c(c3)OCCO4)n2)cc1 [GW829116] | 3%
13 | COc1cccc(NC(=O)NC2CCN(c3ccnc(Nc4cc(OC)c(OC)c(OC)c4)n3)C2)c1 (centres unmarked) [GSK1379763] | 0%
14 | COc1cccc(C(=O)Nc2cccc(Oc3ccc4nc(NC(=O)C5CC5)cn4n3)c2)c1 | 15%
15 | CN(C)Cc1ccc(-c2ccc3c(Nc4ccc(Oc5ccccn5)cc4)ccnc3c2)o1 [GW567148] | 0%
16 | Nc1ncc(-c2cccnc2)c2scc(-c3ccc4c(c3)CCN4C(=O)Cc3ccccc3)c12 [GSK683281] | 18%

Row | SMILES | %Inh
17 | COc1ccc(Nc2nccc(NCCNC(=O)c3cc4ccccc4s3)n2)cc1 [GSK1379896] | 0%
18 | O=C(Nc1n[nH]c2nc(-c3ccc(O)cc3)ccc12)C1CC1 [SB-710363] | 0%
19 | O=C(Nc1cccc(-c2nn3ccccc3c2-c2ccnc(Nc3cccc(F)c3)n2)c1)c1c(F)ccc(F)c1Cl [GSK357952] | 39%
20 | CN1CCN(Cc2cccc(-c3ccc4c(Nc5ccc(Oc6ccccc6)cc5)ccnc4c3)c2)CC1 [GW578342] | 0%
21 | COc1cc(Nc2nccc(N3CCC(NC(=O)Nc4cccc(C(C)=O)c4)C3)n2)cc(OC)c1OC (centres unmarked) [GSK1379753] | 0%
22 | c1ccc(Oc2ccc(Nc3ccnc4cc(-c5ccc(CNCCN6CCOCC6)o5)ccc34)cc2)nc1 [GW567145] | 23%
23 | CC(C)c1nc(-c2cccc(NS(=O)(=O)c3c(F)cccc3F)c2F)c(-c2ccnc(Nc3ccc(N4CCOCC4)nc3)n2)s1 [GSK2008607] | 100%
24 | C[C@@H](Oc1cc(-n2cnc3cc(-c4ccnc(NCCS(C)(=O)=O)c4)ccc32)sc1C(N)=O)c1ccccc1Cl [GSK907232] | 0%
25 | Cn1cc(-c2[nH]c3cc(NC(=O)[C@H](N)C4CCCCC4)cc4c3c2C=NNC4=O)cn1 | 0%
26 | CCS(=O)(=O)c1ccc(OC)c(Nc2nccc(-c3c(-c4cccc(NC(=O)c5c(F)cccc5F)c4)nn4ncccc34)n2)c1 [GSK326180] | 12%
27 | Cl.NC(=O)c1cccc(Nc2nccc(Nc3ccc(Oc4c(Cl)cccc4Cl)c(Cl)c3)n2)c1 [GW659009] | 21%
28 | Nc1ncc(-c2ccc3nccc(-c4ccncc4)c3c2)cc1S(=O)(=O)N1CCOCC1 [GSK1627798] | 0%
29 | Cn1cc(-c2ccc3c(c2)CCN3C(=O)Cc2cccc(Cl)c2)c2c(N)ncnc21 [GSK2606590] | 9%
30 | CC(C)(C)c1ccc2nccc(Nc3cccc(O)c3)c2c1 [GW856795] | 77%
31 | CC(=O)Nc1nc2cnc(Nc3cc(NC(=O)c4cccc(C5(C#N)CC5)c4Cl)ccc3C)nc2s1 | 0%
32 | COc1cc(Nc2nccc(N3CCC(NC(=O)c4cc5ccccc5s4)C3)n2)cc(OC)c1OC (centres unmarked) [GSK1379760] | 0%
